# Experimental data published in PMC7862700, “An all-to-all approach to the identification of sequence-specific readers for epigenetic DNA modifications on cytosine”.
# Assays:
# Test in all cases: DAPPL (digital affinity profiling via proximity ligation, sequencing); 10 mM Tris-HCl pH 7.5, 50 mM NaCl, 1 mM DTT, 4% glycerol, room temperature, 30 min; GST-TFs on glutathione beads, 16-mer random dsDNA library, 0.1% formaldehyde crosslink after washing; high values mean tight binding
# Conditions in all cases: protein: recombinant; tags: N-terminal GST; dsDNA, one strand shown
# [1] = biological target: T1, FLI1 (Homo sapiens, UniProt Q01543 1-452)
# T1 sequence: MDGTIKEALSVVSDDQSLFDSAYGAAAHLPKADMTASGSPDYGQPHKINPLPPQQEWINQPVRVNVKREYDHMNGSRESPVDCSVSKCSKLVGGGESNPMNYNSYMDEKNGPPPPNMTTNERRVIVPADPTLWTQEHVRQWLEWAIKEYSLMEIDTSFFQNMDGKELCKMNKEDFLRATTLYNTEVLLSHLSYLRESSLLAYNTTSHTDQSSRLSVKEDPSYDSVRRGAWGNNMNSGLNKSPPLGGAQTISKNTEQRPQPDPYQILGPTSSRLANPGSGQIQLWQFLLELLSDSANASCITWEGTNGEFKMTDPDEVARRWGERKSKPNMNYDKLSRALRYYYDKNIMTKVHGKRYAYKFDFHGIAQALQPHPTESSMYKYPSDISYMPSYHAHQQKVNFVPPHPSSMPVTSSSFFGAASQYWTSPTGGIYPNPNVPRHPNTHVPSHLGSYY
# Method in brief: (§1)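 A tag-only sample was pooled with DNA-barcoded human transcription factors that had been expressed in yeast as GST fusions and captured on glutathione beads. The pools were incubated for 30 min at room temperature with 200 nmole of a random double-stranded 16-mer DNA library in Tris/NaCl/DTT/glycerol buffer, then washed, crosslinked with 0.1% formaldehyde, proximity-ligated (BsaI/T4 ligase, 1 h, 37 °C), PCR-amplified and sequenced on an Illumina NextSeq500. Binding signal is each hexamer's read frequency for a factor divided by its frequency for the tag-only sample.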
# [2] = biological target: T2, ELK1 (Homo sapiens, UniProt P19419 1-428)
# T2 sequence: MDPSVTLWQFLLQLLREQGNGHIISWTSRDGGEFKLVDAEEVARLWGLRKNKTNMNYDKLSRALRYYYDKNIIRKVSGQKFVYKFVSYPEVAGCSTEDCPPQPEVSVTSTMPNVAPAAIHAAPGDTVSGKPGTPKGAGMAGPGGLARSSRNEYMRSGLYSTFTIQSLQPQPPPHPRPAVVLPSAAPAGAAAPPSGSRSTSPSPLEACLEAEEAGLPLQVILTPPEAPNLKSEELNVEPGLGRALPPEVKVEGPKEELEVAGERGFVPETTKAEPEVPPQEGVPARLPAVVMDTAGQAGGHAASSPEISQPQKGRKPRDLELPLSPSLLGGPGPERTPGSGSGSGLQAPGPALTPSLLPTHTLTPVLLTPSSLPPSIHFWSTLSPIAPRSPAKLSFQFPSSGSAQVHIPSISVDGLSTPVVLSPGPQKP
# Method in brief: as §1
# [3] = biological target: T3, GABPA (Homo sapiens, UniProt Q06546 1-454)
# T3 sequence: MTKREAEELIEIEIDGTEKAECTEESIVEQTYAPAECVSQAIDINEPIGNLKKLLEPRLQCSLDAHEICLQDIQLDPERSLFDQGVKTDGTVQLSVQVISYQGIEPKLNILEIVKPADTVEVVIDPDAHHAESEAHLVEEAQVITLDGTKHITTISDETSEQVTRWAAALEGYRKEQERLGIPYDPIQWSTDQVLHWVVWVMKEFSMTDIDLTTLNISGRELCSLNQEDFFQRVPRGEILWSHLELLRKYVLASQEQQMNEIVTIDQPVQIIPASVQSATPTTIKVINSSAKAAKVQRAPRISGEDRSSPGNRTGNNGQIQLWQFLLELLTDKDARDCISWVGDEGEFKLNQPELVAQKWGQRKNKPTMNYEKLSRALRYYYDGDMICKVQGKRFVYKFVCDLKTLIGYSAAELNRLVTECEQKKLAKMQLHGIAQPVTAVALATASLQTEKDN
# Method in brief: as §1
# [4] = biological target: T4, ERG (Homo sapiens, UniProt P11308 1-479)
# T4 sequence: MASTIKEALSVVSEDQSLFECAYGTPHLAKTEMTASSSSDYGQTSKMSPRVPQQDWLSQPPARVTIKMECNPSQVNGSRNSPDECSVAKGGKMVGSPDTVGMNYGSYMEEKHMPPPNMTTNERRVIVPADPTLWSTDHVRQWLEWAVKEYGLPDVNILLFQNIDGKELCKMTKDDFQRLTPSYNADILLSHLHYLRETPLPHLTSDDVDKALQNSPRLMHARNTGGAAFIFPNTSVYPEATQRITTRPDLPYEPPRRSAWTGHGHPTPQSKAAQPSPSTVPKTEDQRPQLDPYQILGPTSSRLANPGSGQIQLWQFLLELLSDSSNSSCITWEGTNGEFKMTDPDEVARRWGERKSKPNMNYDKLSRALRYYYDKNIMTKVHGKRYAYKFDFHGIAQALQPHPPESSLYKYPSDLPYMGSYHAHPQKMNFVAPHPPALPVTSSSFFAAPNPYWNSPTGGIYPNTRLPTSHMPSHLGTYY
# Method in brief: as §1
# [5] = biological target: ELF1 (Homo sapiens, UniProt P32519 1-619)
# Sequence of ELF1 (P32519 whole entry): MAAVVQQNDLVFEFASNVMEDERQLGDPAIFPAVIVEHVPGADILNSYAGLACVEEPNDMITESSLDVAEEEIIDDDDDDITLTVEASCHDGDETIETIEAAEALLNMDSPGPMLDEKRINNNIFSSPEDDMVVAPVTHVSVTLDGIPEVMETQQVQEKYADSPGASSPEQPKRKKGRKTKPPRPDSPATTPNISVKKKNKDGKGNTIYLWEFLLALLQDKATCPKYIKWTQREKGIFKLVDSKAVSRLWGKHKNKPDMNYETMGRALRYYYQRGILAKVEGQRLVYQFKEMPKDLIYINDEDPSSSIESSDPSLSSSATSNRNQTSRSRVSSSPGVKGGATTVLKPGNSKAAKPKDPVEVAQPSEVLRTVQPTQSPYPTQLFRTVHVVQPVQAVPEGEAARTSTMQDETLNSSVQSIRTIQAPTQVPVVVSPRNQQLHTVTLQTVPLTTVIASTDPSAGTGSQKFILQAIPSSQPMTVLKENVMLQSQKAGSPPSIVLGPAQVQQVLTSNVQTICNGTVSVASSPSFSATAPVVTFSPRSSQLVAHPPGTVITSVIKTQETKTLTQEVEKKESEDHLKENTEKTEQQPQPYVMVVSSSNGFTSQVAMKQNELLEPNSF
# Method in brief: as §1
# [6] = biological target: T5, EHF (Homo sapiens, UniProt Q9NZC4 1-300)
# T5 sequence: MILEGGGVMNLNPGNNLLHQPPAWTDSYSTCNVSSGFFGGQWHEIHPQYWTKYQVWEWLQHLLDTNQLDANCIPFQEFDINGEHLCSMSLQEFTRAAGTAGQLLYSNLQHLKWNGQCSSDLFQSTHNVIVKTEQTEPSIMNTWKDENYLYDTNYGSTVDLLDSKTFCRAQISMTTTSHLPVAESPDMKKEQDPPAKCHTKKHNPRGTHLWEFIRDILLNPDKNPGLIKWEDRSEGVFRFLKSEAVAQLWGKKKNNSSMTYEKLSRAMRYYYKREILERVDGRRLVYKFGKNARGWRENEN
# Method in brief: as §1
# [7] = biological target: SPI1 (Homo sapiens, UniProt P17947 1-270)
# Method in brief: as §1
# [8] = biological target: SPIB (Homo sapiens, UniProt Q01892 1-262)
# Sequence of SPIB (Q01892 whole entry): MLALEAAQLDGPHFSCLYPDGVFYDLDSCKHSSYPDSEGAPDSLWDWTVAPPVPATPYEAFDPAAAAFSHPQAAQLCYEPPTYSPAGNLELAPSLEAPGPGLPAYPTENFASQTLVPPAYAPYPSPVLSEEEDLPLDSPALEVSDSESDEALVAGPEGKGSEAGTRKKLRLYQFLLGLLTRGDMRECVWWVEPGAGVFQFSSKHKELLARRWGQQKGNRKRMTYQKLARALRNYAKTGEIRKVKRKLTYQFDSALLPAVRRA
# Method in brief: as §1
# [9] = biological target: T6, ELK3 (Homo sapiens, UniProt P41970 1-407)
# T6 sequence: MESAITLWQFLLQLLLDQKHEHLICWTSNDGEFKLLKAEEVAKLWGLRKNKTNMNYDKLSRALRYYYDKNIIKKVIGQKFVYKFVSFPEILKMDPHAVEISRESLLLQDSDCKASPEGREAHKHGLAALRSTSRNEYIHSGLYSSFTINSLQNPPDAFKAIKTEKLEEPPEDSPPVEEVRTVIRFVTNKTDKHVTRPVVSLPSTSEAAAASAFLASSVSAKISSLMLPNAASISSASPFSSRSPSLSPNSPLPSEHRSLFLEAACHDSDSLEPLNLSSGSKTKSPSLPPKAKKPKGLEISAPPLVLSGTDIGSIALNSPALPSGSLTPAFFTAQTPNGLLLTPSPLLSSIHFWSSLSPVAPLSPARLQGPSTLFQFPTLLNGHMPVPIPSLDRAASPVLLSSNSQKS
# Method in brief: as §1
sequence,measurement,setting,value
CTTCTA,binding signal,[1],"1.39 fold enrichment (6-mer frequency, TF over GST control)"
same,binding signal,[2],"1.41 fold enrichment (6-mer frequency, TF over GST control)"
same,binding signal,[3],"1.44 fold enrichment (6-mer frequency, TF over GST control)"
same,binding signal,[4],"1.32 fold enrichment (6-mer frequency, TF over GST control)"
same,binding signal,[5],"1.52 fold enrichment (6-mer frequency, TF over GST control)"
same,binding signal,[6],"1.54 fold enrichment (6-mer frequency, TF over GST control)"
same,binding signal,[7],"1.41 fold enrichment (6-mer frequency, TF over GST control)"
same,binding signal,[8],"1.48 fold enrichment (6-mer frequency, TF over GST control)"
same,binding signal,[9],"1.34 fold enrichment (6-mer frequency, TF over GST control)"
